Measurements: PubChem BioAssay
Inconclusive results are not listed. Calls of active or inactive are those of the source.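 Rule for the calls, unless noted: active = aptamer binding inhibition above 30%, about 3 SD of noise from non-fluorescent compounds; inactive = inhibition at or below 30%.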

Key:
[1] = yeast TOR pathway RPL19A-GFP modulators, primary screen, cell-based, S. cerevisiae, multiplex flow cytometry (AID 1862; in the data active = percent of DMSO control GFP below about 86%;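 note: lower values mimic rapamycin by blocking the RPL19A rise seen in DMSO cells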); settings: S. cerevisiae RPL19A-GFP strain, flow cytometry fluorescence, 3 h; at 10 µM; stronger effect = lower value
[2] = modulators of MEP2-GFP levels in yeast, primary screen, S. cerevisiae, multiplex flow cytometry (AID 1867;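 active = GFP response, as percent of the DMSO control, above the screen-wide mean plus 3 SD, about 139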;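 note: median GFP channel fluorescence of barcode-gated MEP2-GFP cells measured by flow cytometry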); settings: S. cerevisiae MEP2-GFP strain, 3 h, at 10 µM, stronger effect = higher value, 100% means same as DMSO wells
[3] = modulators of CIT2-GFP expression in yeast, primary screen, S. cerevisiae, GFP fusion, multiplex flow cytometry (AID 1870;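 active = percent response above a set limit, the screen-wide mean plus 3 SD, cut at about 130% in these data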;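 note: barcoded CIT2-GFP strain pooled with four other GFP strains with rapamycin as positive control; median GFP fluorescence per well over plate mean of DMSO wells so 100% = DMSO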); settings: 3 h, at 10 µM, stronger effect = higher value
[4] = modulators of LAP4-GFP expression in yeast, primary screen, S. cerevisiae, multiplex flow cytometry (AID 1873;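 active = GFP signal, as percent of the solvent control, above the screen mean plus 3 SD, about 149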); settings: 3 h, at 10 µM, stronger effect = higher value
[5] = modulators of AGP1-GFP expression in yeast TOR pathway, primary screen, cell-based, multiplex flow cytometry, S. cerevisiae (AID 1887;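 active = GFP signal above the screen-wide mean plus 3 SD, that is over about 124.5% of the solvent control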;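 note: AGP1-GFP fusion strain of S. cerevisiae within a five-strain barcoded multiplex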); settings: 3 h, at 10 µM, stronger effect = higher value
[6] = inhibitors of CD8+ T cell-vesicle binding, pilot screen, LFA-1/ICAM-1 modulator project, MLPCN validation set, flow cytometry (AID 2523;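 active = response below a set limit, under 55% cells CD8-positive and vesicle-bound, and CD8 cells' 90th-percentile brightness under 279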;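 for vesicle binding response: mean PE anti-B7-1 fluorescence of CD8+ cells relative to row control; 100% = QL9-loaded vesicles with DMSO vehicle in the same plate row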); settings: 2C mouse CD8+ T cells, at 7 µM, stronger effect = lower value; double positive events: measured here: CD8+/vesicle+ event percentage
[7] = biological target: Integrin beta-1 (Homo sapiens) + Integrin alpha-4 (Homo sapiens) (UniProt P13612+P05556); test: inhibition of HUTS-21 binding to VLA-4, pilot screen, VLA-4 allosteric modulator project, U937 cells, HUTS-21 mAb, flow cytometry, validation set (AID 2674;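 active = inhibition above 50%, about 3 SD of the validation set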;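 note: antibody binding induced by the VLA-4 ligand LDV present at three times its Kd; 0% = LDV ligand with antibody and no compound and 100% = antibody without LDV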); settings: HUTS-21 LIBS mAb binding, at 6.7 µM, stronger effect = higher value, binding induced by LDV ligand
Sequence of Integrin beta-1 (Homo sapiens) + Integrin alpha-4 (Homo sapiens) (P05556 whole entry, looked up): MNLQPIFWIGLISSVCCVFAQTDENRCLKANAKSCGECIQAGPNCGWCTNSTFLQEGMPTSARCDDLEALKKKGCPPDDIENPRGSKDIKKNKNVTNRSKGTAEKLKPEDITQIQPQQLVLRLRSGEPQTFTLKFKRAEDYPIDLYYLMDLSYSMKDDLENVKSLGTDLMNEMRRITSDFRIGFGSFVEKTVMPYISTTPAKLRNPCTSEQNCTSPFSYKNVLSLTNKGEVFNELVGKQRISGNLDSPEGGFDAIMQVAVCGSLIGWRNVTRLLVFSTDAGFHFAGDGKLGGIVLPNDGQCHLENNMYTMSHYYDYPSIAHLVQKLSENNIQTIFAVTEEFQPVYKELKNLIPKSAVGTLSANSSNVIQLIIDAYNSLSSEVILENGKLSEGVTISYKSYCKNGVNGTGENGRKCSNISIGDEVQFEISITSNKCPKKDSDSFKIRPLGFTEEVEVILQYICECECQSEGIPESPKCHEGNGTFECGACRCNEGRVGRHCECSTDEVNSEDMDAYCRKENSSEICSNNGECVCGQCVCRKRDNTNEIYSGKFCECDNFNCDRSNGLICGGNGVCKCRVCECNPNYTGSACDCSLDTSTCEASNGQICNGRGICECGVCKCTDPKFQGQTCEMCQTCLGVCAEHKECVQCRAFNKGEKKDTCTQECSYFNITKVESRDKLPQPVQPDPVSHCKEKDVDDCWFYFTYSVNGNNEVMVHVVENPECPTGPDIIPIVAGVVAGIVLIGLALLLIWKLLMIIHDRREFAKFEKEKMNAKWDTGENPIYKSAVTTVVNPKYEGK
Sequence of Integrin beta-1 (Homo sapiens) + Integrin alpha-4 (Homo sapiens) (P13612 whole entry, looked up): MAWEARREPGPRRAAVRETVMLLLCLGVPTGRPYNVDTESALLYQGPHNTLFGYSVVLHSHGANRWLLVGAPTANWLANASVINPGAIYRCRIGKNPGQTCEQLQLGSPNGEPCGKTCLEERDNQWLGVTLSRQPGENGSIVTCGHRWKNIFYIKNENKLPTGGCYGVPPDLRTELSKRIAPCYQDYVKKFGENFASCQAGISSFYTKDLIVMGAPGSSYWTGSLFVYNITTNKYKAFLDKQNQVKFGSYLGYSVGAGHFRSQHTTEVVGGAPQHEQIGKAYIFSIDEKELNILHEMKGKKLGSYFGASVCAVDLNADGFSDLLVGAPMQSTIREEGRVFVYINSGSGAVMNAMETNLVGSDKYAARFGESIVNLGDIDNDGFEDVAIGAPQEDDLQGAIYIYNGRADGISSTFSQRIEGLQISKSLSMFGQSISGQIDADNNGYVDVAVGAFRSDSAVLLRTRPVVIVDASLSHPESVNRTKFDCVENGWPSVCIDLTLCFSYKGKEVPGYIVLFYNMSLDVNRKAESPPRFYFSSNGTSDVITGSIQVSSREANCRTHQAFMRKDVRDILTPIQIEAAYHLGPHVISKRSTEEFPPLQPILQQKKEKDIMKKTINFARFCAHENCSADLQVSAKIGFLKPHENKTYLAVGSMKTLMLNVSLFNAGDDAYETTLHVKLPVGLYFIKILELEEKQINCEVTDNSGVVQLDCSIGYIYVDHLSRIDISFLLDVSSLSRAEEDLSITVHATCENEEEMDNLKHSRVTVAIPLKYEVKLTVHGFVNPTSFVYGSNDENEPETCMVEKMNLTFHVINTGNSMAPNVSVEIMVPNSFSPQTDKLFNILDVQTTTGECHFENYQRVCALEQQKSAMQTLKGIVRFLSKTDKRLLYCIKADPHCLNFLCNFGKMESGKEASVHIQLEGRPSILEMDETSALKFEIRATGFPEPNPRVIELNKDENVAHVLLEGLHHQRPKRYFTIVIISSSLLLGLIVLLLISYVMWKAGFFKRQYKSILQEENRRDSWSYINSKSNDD

[8] = superoxide lowering in aged yeast cells, pilot screen, validation compound set (AID 2706;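 active = superoxide response below 65% of plate, a cut near 3 SD across the whole screen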;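 note: yeast exposed to compound for one week at 30 degrees C before staining; 100% = mean of all compound wells on the same plate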); settings: S. cerevisiae aging, superoxide DHE fluorescence; at 10 µM; stronger effect = lower value
[9] = biological target: Beta-adrenergic receptor kinase 1 (Homo sapiens) (UniProt P25098); test: GRK2 binders displacing RNA aptamer, biochemical, validation, human GRK2, bead flow cytometry (AID 488806); settings: bead-bound GRK2, FAM-aptamer displacement, at 10 µM, stronger effect = higher value
Sequence of Beta-adrenergic receptor kinase 1 (Homo sapiens) (P25098 whole entry, looked up): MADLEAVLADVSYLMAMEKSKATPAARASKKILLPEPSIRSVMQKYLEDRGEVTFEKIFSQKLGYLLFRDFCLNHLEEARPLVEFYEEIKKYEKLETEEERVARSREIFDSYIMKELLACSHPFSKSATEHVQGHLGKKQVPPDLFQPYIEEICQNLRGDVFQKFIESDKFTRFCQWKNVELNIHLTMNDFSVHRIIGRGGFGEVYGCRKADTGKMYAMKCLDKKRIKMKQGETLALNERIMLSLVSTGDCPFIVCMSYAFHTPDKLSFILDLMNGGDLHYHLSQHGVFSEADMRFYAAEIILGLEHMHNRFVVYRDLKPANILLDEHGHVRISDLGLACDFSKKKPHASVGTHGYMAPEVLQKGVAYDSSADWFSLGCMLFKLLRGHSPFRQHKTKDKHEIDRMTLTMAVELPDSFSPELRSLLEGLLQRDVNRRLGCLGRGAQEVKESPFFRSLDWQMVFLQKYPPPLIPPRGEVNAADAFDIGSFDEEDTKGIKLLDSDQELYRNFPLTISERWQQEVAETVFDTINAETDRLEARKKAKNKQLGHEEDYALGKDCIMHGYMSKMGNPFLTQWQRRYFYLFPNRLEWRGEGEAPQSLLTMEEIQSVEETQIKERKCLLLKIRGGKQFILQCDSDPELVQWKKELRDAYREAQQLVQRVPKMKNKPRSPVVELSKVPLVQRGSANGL

[10] = biological target: Beta-2 adrenergic receptor (Homo sapiens) (UniProt P07550); test: beta2AR agonists driving receptor internalization, pilot screen, cell-based, FAP fluorogen, flow cytometry, validation set (AID 504459;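 active = percent response above 42, roughly 3 SD of non-fluorescent test compounds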;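 note: agonist-driven loss of surface beta2AR via internalization measured by FAP dye flow cytometry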); settings: Am2.2-beta2AR cells, FAP surface receptor flow cytometry; at 10 µM; stronger effect = higher value
Sequence of Beta-2 adrenergic receptor (Homo sapiens) (P07550 whole entry, looked up): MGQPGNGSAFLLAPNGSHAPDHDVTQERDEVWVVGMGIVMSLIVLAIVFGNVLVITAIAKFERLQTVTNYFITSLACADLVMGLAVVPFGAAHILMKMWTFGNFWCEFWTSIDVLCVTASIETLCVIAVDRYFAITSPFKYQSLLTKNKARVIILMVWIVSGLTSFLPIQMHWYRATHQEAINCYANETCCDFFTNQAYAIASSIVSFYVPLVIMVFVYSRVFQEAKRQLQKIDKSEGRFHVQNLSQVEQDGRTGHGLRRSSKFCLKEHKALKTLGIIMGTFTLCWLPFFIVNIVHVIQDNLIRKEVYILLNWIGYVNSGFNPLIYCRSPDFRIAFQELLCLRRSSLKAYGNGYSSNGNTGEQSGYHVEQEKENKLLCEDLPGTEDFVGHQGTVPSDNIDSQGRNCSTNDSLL

[11] = biological target: AP-2 complex subunit beta (Homo sapiens) (UniProt P63010); test: inhibitors of arrestin peptide binding to AP2, pilot screen, biochemical, validation set, GST-AP2 beads, flow cytometry (AID 504541;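 active = inhibition above 54%, about 3 SD of non-fluorescent compounds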;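 note: AP2 carries R879A mutation and is captured from E. coli lysate; bead-bound FITC arrestin peptide fluorescence measuring arrestin peptide binding to AP2; 0% = DMSO wells and 100% = excess unlabeled arrestin peptide control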); settings: FITC arrestin peptide, at 10 µM, stronger effect = higher value, AP2 beta2 appendage fragment, R879A mutant
Sequence of AP-2 complex subunit beta (Homo sapiens) (P63010 whole entry, looked up, the tested form may be a part, one chain of several): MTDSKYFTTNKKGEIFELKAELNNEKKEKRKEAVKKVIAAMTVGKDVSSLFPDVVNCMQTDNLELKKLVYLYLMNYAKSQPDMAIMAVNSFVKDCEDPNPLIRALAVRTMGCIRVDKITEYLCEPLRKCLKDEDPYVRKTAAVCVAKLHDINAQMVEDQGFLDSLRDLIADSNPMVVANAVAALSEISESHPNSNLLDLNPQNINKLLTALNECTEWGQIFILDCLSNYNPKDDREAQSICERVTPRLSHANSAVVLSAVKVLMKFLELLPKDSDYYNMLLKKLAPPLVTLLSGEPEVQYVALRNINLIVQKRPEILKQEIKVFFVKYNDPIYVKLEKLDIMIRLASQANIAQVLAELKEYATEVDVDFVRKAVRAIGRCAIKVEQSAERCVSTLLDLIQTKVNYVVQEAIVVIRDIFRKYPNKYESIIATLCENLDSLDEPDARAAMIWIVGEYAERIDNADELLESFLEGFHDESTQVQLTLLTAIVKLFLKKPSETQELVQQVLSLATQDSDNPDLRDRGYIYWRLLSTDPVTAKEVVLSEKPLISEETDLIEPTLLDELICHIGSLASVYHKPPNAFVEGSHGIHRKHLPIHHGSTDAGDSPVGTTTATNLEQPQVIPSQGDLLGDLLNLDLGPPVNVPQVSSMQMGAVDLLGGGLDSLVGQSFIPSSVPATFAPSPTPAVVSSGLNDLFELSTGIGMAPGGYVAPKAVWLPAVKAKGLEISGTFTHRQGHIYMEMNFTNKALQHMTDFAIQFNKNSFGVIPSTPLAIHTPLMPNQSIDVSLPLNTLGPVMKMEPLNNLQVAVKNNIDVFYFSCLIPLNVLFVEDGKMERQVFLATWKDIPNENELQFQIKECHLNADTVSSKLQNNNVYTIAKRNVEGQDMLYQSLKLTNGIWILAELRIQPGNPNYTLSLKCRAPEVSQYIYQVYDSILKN

[12] = yeast V-ATPase proton transport modulators, S. cerevisiae, pHLuorin, HTS validation (AID 504600; in the data active = response above about 15%;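 note: plate controls were DMSO for no effect and reference compound for full effect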); settings: S. cerevisiae pHLuorin cytosolic pH, at 10 µM, stronger effect = higher value
[13] = tested on: anti-desmoglein-3 scFv antibody binding to human DSG3; test: inhibitors of anti-DSG3 scFv binding to DSG3, pilot screen, biochemical, validation compound set, bead-based, flow cytometry (AID 588368;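 active = binding below the plate cutoff, the plate median minus 3 SD, with a reading above zero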;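 note: signal is the median channel fluorescence of bead-bound GFP antibody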); settings: Protein G beads, DSG3-Fc, scFv-GFP binding, at 10 µM, stronger effect = lower value
[14] = inhibitors of fungal efflux pumps CDR1, CDR2, MDR1, pilot screen, validation compound set, multiplex, phenotypic (AID 588506;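 active = efflux inhibition above 0.42, the validation set average plus 4 SD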;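 note: Nile Red retained in cells so higher fluorescence means more efflux inhibition; 0 = negative control wells and 1 = enniatin B 25 µM full block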); settings: S. cerevisiae pump-expressing triplex, Nile Red efflux flow cytometry; at 10 µM; stronger effect = higher value; the pumps come from Candida albicans
[15] = biological target: ATP-binding cassette sub-family B member 6 (Homo sapiens) (UniProt Q9NP58); test: ABCB6 transporter inhibitors, pilot screen, K562-ABCB6 cells, flow cytometry, validation set (AID 588550;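 active = inhibition above the screen-wide mean plus 3 SD, about 51%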;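 note: 0% = DMSO wells and 100% = benzethonium chloride 70 µM positive control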); settings: K562-ABCB6 porphyrin accumulation, 1 h, at 10 µM, stronger effect = higher value
Sequence of ATP-binding cassette sub-family B member 6 (Homo sapiens) (Q9NP58 whole entry, looked up): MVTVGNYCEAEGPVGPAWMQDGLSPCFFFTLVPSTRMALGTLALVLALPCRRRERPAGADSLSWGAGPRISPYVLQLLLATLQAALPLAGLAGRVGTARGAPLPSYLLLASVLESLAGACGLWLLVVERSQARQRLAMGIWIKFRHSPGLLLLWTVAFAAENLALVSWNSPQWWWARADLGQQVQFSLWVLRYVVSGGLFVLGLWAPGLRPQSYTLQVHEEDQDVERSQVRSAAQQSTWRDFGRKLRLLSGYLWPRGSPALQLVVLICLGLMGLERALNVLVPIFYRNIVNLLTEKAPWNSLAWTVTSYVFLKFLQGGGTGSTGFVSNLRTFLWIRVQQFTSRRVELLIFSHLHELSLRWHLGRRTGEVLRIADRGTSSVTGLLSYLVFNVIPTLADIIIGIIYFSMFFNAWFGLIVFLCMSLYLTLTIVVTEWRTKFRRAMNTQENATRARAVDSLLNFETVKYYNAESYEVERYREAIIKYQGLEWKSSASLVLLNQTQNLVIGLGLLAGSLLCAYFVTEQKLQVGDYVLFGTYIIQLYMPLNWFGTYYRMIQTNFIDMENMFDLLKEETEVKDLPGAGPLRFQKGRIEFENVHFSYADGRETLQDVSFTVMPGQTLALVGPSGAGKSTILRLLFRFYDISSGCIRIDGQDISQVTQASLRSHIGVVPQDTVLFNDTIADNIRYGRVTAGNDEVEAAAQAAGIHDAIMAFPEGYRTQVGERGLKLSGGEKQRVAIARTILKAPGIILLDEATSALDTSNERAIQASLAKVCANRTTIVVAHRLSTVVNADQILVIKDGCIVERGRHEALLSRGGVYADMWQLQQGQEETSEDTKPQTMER

[16] = promoters of myeloid differentiation in arrested cells, primary screen, cell-based, GFP/MAC1 double positive, flow cytometry, validation set (AID 588685;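 active = differentiation response of at least 50%, scaled between solvent and reference control, from cells with both markers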;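 note: compound exposure lasts four days before antibody staining and flow analysis; 0% = DMSO wells and 100% = 5 µM fulvestrant positive control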); settings: ER-HoxA9 marrow cells, stronger effect = higher value, normalized: vehicle 0, fulvestrant 100

## Cn1c(SCC(=O)c2ccccc2)nnc1-c1ccncc1
[1]
  percent of DMSO control GFP: 99% (inactive)
[2]
  GFP response vs DMSO: 103% (inactive)
[3]
  percent response of DMSO control: 99.6% (inactive)
[4]
  GFP response vs DMSO: 112% (inactive)
[5]
  GFP response, % of DMSO: 107% (inactive)
[6]
  double positive events: 61.9%
  vesicle binding response: 157% (inactive)
[7]
  inhibition: 0.59% (inactive)
[8]
  superoxide response (% of plate): 105% (inactive)
[9]
  aptamer binding inhibition: 6% (inactive)
[10]
  response: -27.9% (inactive)
[11]
  inhibition: 4.51% (inactive)
[12]
  response: -4.48% (inactive)
[13]
  binding (% of control): 99.2% (inactive)
[14]
  efflux inhibition (fraction of control): -0.04 (inactive)
[15]
  inhibition: 2% (inactive)
[16]
  differentiation response: 0.92% (inactive)

## Cc1nc2ccccc2n1CC(=O)NC1CCCC1
[1]
  percent of DMSO control GFP: 101% (inactive)
[2]
  GFP response vs DMSO: 95.6% (inactive)
[3]
  percent response of DMSO control: 109% (inactive)
[4]
  GFP response vs DMSO: 92.6% (inactive)
[5]
  GFP response, % of DMSO: 105% (inactive)
[6]
  double positive events: 60.6%
  vesicle binding response: 118% (inactive)
[7]
  inhibition: -2.43% (inactive)
[8]
  superoxide response (% of plate): 84.9% (inactive)
[9]
  aptamer binding inhibition: -2% (inactive)
[10]
  response: 7.07% (inactive)
[11]
  inhibition: -5.83% (inactive)
[12]
  response: 0.83% (inactive)
[13]
  binding (% of control): 105% (inactive)
[14]
  efflux inhibition (fraction of control): 0.115 (inactive)
[15]
  inhibition: -2% (inactive)
[16]
  differentiation response: -8.96% (inactive)

## COc1cc(CNCCc2ccccc2F)ccc1OCC(=O)N1CCCCC1
[1]
  percent of DMSO control GFP: 98.6% (inactive)
[2]
  GFP response vs DMSO: 104% (inactive)
[3]
  percent response of DMSO control: 96.7% (inactive)
[4]
  GFP response vs DMSO: 114% (inactive)
[5]
  GFP response, % of DMSO: 100% (inactive)
[6]
  double positive events: 57.8%
  vesicle binding response: 196% (inactive)
[7]
  inhibition: -1.79% (inactive)
[8]
  superoxide response (% of plate): 103% (inactive)
[9]
  aptamer binding inhibition: -1% (inactive)
[10]
  response: -8.73% (inactive)
[11]
  inhibition: 22.6% (inactive)
[12]
  response: -3.26% (inactive)
[13]
  binding (% of control): 98.2% (inactive)
[14]
  efflux inhibition (fraction of control): -0.35 (inactive)
[15]
  inhibition: 2% (inactive)
[16]
  differentiation response: 29.6% (inactive)

## CCN(CC)C(=O)N1CCN(C)CC1
[1]
  percent of DMSO control GFP: 101% (inactive)
[2]
  GFP response vs DMSO: 106% (inactive)
[3]
  percent response of DMSO control: 101% (inactive)
[4]
  GFP response vs DMSO: 101% (inactive)
[5]
  GFP response, % of DMSO: 108% (inactive)
[6]
  double positive events: 63.6%
  vesicle binding response: 158% (inactive)
[7]
  inhibition: -3.77% (inactive)
[8]
  superoxide response (% of plate): 104% (inactive)
[9]
  aptamer binding inhibition: -1% (inactive)
[10]
  response: -0.51% (inactive)
[11]
  inhibition: 7.6% (inactive)
[12]
  response: 0.18% (inactive)
[13]
  binding (% of control): 103% (inactive)
[14]
  efflux inhibition (fraction of control): 0.72 (active)
[15]
  inhibition: 9% (inactive)
[16]
  differentiation response: -13.3% (inactive)

## O=C(O)CCCNc1ccc(S(=O)(=O)Nc2ccccc2C(=O)O)cc1C(=O)O
[1]
  percent of DMSO control GFP: 105% (inactive)
[2]
  GFP response vs DMSO: 94.1% (inactive)
[3]
  percent response of DMSO control: 116% (inactive)
[4]
  GFP response vs DMSO: 83.5% (inactive)
[5]
  GFP response, % of DMSO: 97% (inactive)
[6]
  double positive events: 64.9%
  vesicle binding response: 187% (inactive)
[7]
  inhibition: 12% (inactive)
[8]
  superoxide response (% of plate): 101% (inactive)
[9]
  aptamer binding inhibition: 5% (inactive)
[10]
  response: -8.58% (inactive)
[11]
  inhibition: -4.62% (inactive)
[12]
  response: -5.39% (inactive)
[13]
  binding (% of control): 102% (inactive)
[14]
  efflux inhibition (fraction of control): -0.14 (inactive)
[15]
  inhibition: 17% (inactive)
[16]
  differentiation response: 4.15% (inactive)

## O=C(c1cc2cc(Br)ccc2o1)N1CCCC1
[1]
  percent of DMSO control GFP: 101% (inactive)
[2]
  GFP response vs DMSO: 106% (inactive)
[3]
  percent response of DMSO control: 97.6% (inactive)
[4]
  GFP response vs DMSO: 139% (inactive)
[5]
  GFP response, % of DMSO: 99.4% (inactive)
[6]
  double positive events: 56.9%
  vesicle binding response: 146% (inactive)
[7]
  inhibition: -5.11% (inactive)
[8]
  superoxide response (% of plate): 93.6% (inactive)
[9]
  aptamer binding inhibition: 0% (inactive)
[10]
  response: -10.4% (inactive)
[11]
  inhibition: -6.7% (inactive)
[12]
  response: 0.97% (inactive)
[13]
  binding (% of control): 103% (inactive)
[14]
  efflux inhibition (fraction of control): -0.07 (inactive)
[15]
  inhibition: 9% (inactive)
[16]
  differentiation response: -3.11% (inactive)

## NC(N)=NC(N)=NCCc1ccccc1
[1]
  percent of DMSO control GFP: 101% (inactive)
[2]
  GFP response vs DMSO: 112% (inactive)
[3]
  percent response of DMSO control: 100% (inactive)
[4]
  GFP response vs DMSO: 94% (inactive)
[5]
  GFP response, % of DMSO: 100% (inactive)
[6]
  double positive events: 59.4%
  vesicle binding response: 210% (inactive)
[7]
  inhibition: 3.7% (inactive)
[8]
  superoxide response (% of plate): 105% (inactive)
[9]
  aptamer binding inhibition: 0% (inactive)
[10]
  response: -4.33% (inactive)
[11]
  inhibition: 7.19% (inactive)
[12]
  response: -3.91% (inactive)
[13]
  binding (% of control): 88.8% (inactive)
[14]
  efflux inhibition (fraction of control): 0.24 (inactive)
[15]
  inhibition: -4% (inactive)
[16]
  differentiation response: -8.55% (inactive)

## CC(=O)N(CCC(Cc1ccccc1)c1ccco1)Cc1ccco1 (stereo not given)
[1]
  percent of DMSO control GFP: 88.7% (inactive)
[2]
  GFP response vs DMSO: 145% (active)
[3]
  percent response of DMSO control: 104% (inactive)
[4]
  GFP response vs DMSO: 77.6% (inactive)
[5]
  GFP response, % of DMSO: 77.1% (inactive)
[6]
  double positive events: 68.1%
  vesicle binding response: 172% (inactive)
[7]
  inhibition: -0.33% (inactive)
[8]
  superoxide response (% of plate): 96.2% (inactive)
[9]
  aptamer binding inhibition: 1% (inactive)
[10]
  response: 5.89% (inactive)
[11]
  inhibition: 13.6% (inactive)
[12]
  response: -4.34% (inactive)
[13]
  binding (% of control): 97.4% (inactive)
[14]
  efflux inhibition (fraction of control): -0.06 (inactive)
[15]
  inhibition: 5% (inactive)
[16]
  differentiation response: -3.28% (inactive)

## CC1(C)[C@@H](O)CC[C@]2(C)[C@H]3C(=O)C=C4[C@@H]5C[C@@](C)(C(=O)O)CC[C@]5(C)CC[C@@]4(C)[C@]3(C)CC[C@@H]12
[1]
  percent of DMSO control GFP: 98.8% (inactive)
[2]
  GFP response vs DMSO: 100% (inactive)
[3]
  percent response of DMSO control: 89.6% (inactive)
[4]
  GFP response vs DMSO: 112% (inactive)
[5]
  GFP response, % of DMSO: 91% (inactive)
[6]
  double positive events: 64.3%
  vesicle binding response: 698% (inactive)
[7]
  inhibition: 13% (inactive)
[8]
  superoxide response (% of plate): 82.7% (inactive)
[9]
  aptamer binding inhibition: 7% (inactive)
[10]
  response: 7.4% (inactive)
[11]
  inhibition: -5.72% (inactive)
[12]
  response: 0.36% (inactive)
[13]
  binding (% of control): 97.6% (inactive)
[14]
  efflux inhibition (fraction of control): 0.11 (inactive)
[15]
  inhibition: 15% (inactive)
[16]
  differentiation response: 16.9% (inactive)

## CN1C(=O)NC(c2ccc(O)cc2)C2=C1CN(c1cccc3ccccc13)C2=O (stereo not given)
[1]
  percent of DMSO control GFP: 102% (inactive)
[2]
  GFP response vs DMSO: 107% (inactive)
[3]
  percent response of DMSO control: 106% (inactive)
[4]
  GFP response vs DMSO: 94% (inactive)
[5]
  GFP response, % of DMSO: 100% (inactive)
[6]
  double positive events: 64%
  vesicle binding response: 229% (inactive)
[7]
  inhibition: -1.49% (inactive)
[8]
  superoxide response (% of plate): 94.5% (inactive)
[9]
  aptamer binding inhibition: 0% (inactive)
[10]
  response: -19.6% (inactive)
[11]
  inhibition: 3.73% (inactive)
[12]
  response: -0.13% (inactive)
[13]
  binding (% of control): 99.8% (inactive)
[14]
  efflux inhibition (fraction of control): -0.23 (inactive)
[15]
  inhibition: -6% (inactive)
[16]
  differentiation response: 7.09% (inactive)
